# Results: PubChem BioAssay (Tox21)
# Values without a mark were called inactive. Active and inactive are the calls of the source. The call rests on the fitted dose curve; in most records, active means well fitted curve in the direction sought with a large enough effect in the repeat runs; inconclusive means weak or mixed curves; inactive means flat fitted curve, though single readings scatter.
# Test: qHTS assay to test for compound auto fluorescence at 460 nm (blue) in HepG2 cell free culture (AID 720685)
# Conditions: Cell-free culture medium, blue autofluorescence 405/460 nm; series mostly up to 91.3 µM; fluorescence, % of fluorescent control: at the top concentration
# Source text: U.S. Tox21 Program National Center for Advancing Translational Sciences [NCATS] NIH Chemical Genomics Center [NCGC] U.S. Environmental Protection Agency [EPA] National Institutes of Environmental Health Sciences [NIEHS] National Toxicology Program [NTP] U.S. Food and Drug Administration [FDA] Tox21 Assay Overview: Compound auto fluorescence often interferes with screening of the compound library against various biological targets and signaling pathways. Some of these compounds may have fluorophoric properties. Such properties may interfere with the assay outputs resulting in false positives and/or negatives. To decrease such complications and ensure the compound activities are relevant in terms of biological response, the Tox21 10K compound library was screened for auto fluorescence. From the fluorophores used as reporter signals in our screening assays, the auto fluorescence equivalencies of compounds against three fluorophores have been evaluated: Triamterene, Fluorescein and Rose Bengal sodium for blue, green and red fluorescence, respectively. The fluorescence intensities were measured using Excitation/Emission wavelengths at 405/460nm, 485/535nm and 540/590nm for blue, green and red labels, respectively. This assay includes the blue fluorescence data.
# Tox21 Assay Protocol Summary: 5 uL of culture medium (MEM containing 10% FBS) per well was dispensed into black wall/clear bottom 1536-well plates using a Multidrop Combi Dispenser (ThermoFisher Scientific, Waltham, MA). After 23 nL compound or DMSO vehicle was transferred into assay plate by a pintool work station (Kalypsys, San Diego, CA), fluorescence intensities in the assay plates were measured by an Envision (PerkinElmer, Shelton, CT) plate reader using three labels for measuring blue, green and red fluorescence at […] 460, 535 and 590nm respectively.
# On the % scale 0 is the no-effect control and ±100 the full control effect; potency means the concentration at half of the fitted maximal effect; tags describe the fitted curve by direction and shape or compound fluorescence and quenching.
SMILES,"fluorescence, % of fluorescent control",Potency
CCCCCCCCCCCCOCCOCCOCCOCCOCCOCCOCCOCCOCCO,-0.0052% [at 46 µM],–
Cc1ccc(C(C)C)cc2c(C)ccc1-2,0.0324% [at 46 µM],–
CN1CCN(Cc2cc(-c3ccc4[nH]c(=O)oc4c3)co2)[C@@H](c2ccc(F)cc2)C1,1.28%,–
c1ccsc1,-0.0576%,–
CCCCC(CC)CN1CN(CC(CC)CCCC)CC(C)(N)C1 (stereo not given),-0.127% [at 18.6 µM],–
CCCCCCCCCCCCCC[N+](C)(C)Cc1ccccc1,–,inactive
CCCCCCOC(=O)C(C)CC (stereo not given),-0.0523%,–
Cc1cc(C)c(/C=C2\C(=O)Nc3ccccc32)[nH]1,2.08% [at 46 µM],–
CCCCCCCCCCCC(=O)OCC(C)OC(=O)CCCCC(=O)O (stereo not given),-0.111% [at 46 µM],–
CC(=O)c1ccc(C(C)=O)cc1,0.0202% [at 95.7 µM],–
Cc1cc(-n2nc3ccc(Cl)cc3n2)c(O)c(C(C)(C)C)c1,-0.0826% [at 46 µM],–
Clc1nnc(Cl)c2ccccc12,0.0175%,–
O=C(O)c1cccc(C(F)(F)F)c1,-0.242%,–
CCc1oc2ccccc2c1C(=O)c1cc(I)c(O)c(I)c1,0.443% [at 46 µM],–
CNc1ccc([N+](=O)[O-])cc1,-0.521%,–
CN(C)Cc1cc(C(C)(C)C)c(O)c(C(C)(C)C)c1,-0.0696%,–
COC(=O)c1ccccc1OC,-0.0716%,–
Cc1ccc(C)cc1,0.0851%,–
OCCN1CCN(CCCN2c3ccccc3Sc3ccc(C(F)(F)F)cc32)CC1,0.0979% [at 46 µM],–
CC(C)OC(=O)C(O)(CC(=O)O)CC(=O)O,-0.0956%,–

SMILES,"fluorescence, % of fluorescent control",Potency
O=C(O)[C@H](O)[C@@H](O)[C@H](O[C@@H]1O[C@H](CO)[C@H](O)[C@H](O)[C@H]1O)[C@H](O)CO,0.0634% [at 18.6 µM],–
ClCCl,-0.305%,–
O=C1OC2(c3ccc(O)cc3Oc3cc(O)ccc32)c2ccc(N=C=S)cc21,-0.792% [at 95.7 µM],–
C#C[C@]1(OC(C)=O)CC[C@H]2[C@@H]3CCC4=C/C(=N/O)CC[C@@H]4[C@H]3CC[C@@]21CC,0.022% [at 46 µM],–
OCC(F)(F)F,-0.0615% [at 95.7 µM],–
c1ccc(C(O[C@@H]2CCCN(CCc3ccc4c(c3)OCO4)C2)c2ccccc2)cc1,0.001%,–
Nc1nc2c(ncn2COCCO)c(=O)[nH]1,0.0242% [at 18.6 µM],–
CCC(=O)C(=O)CC,-0.0474% [at 95.7 µM],–
O=C(O)CN(CCN(CC(=O)O)CC(=O)O)CC(=O)O,–,inactive
Cc1ccc(N/N=c2\c(=O)cc/c(=N\Nc3ccc(S(=O)(=O)O)cc3)c2=O)c(C)c1,-0.552%,–
O=S(=O)(O)c1ccccc1/C=C/c1ccc(-c2ccc(/C=C/c3ccccc3S(=O)(=O)O)cc2)cc1,–,6.31 µM [fluorescent] (active)
CC[N+](CC)(CC)CCOc1ccc(/C=C/c2ccccc2)cc1,–,inactive
CNC(=O)c1ccccc1Sc1ccc2c(/C=C/c3ccccn3)n[nH]c2c1,0.0232% [at 46 µM],–
COc1ccc(-c2coc3cc(O)ccc3c2=O)cc1,0.829%,–
Cc1cccc(C(=O)O)c1O,-0.0215% [at 46 µM],–
CCO[Si](OCC)(OCC)OCC,-0.0895% [at 95.7 µM],–
COCCOc1cc2cc(C(=O)NC3CCN(C(C)C)CC3)n(CC(=O)Nc3ccc(Cl)cn3)c2cn1,0.013%,–
Cc1c(C)c([N+](=O)[O-])c(C(C)(C)C)c([N+](=O)[O-])c1C,-0.148%,–
C=CCn1c(=O)n(CC=C)c(=O)n(CC=C)c1=O,-0.0079%,–
Cc1ccc(-c2ccccc2)cc1,-0.117%,–
